Measured values reported in PubChem BioAssay AID651704 (Broad Institute, 2012).
Where “and” joins values, the source holds several entries; their conditions need not be identical. Equal values may be shown once. Among all 350,000 compounds or so, about 1,600 (0.46%) were called active.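 The calls were made as follows: active = every replicate reaching a set inhibition limit, whatever the replicate mean (cut at about 25% in these data); inconclusive = mean inhibition reaches that limit but some replicates miss it; inactive = the rest.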 The full list was thinned out, with actives kept by preference.

Biological target: Protein AF-9 (Homo sapiens) (UniProt P42568)
Sequence (P42568 whole entry, looked up): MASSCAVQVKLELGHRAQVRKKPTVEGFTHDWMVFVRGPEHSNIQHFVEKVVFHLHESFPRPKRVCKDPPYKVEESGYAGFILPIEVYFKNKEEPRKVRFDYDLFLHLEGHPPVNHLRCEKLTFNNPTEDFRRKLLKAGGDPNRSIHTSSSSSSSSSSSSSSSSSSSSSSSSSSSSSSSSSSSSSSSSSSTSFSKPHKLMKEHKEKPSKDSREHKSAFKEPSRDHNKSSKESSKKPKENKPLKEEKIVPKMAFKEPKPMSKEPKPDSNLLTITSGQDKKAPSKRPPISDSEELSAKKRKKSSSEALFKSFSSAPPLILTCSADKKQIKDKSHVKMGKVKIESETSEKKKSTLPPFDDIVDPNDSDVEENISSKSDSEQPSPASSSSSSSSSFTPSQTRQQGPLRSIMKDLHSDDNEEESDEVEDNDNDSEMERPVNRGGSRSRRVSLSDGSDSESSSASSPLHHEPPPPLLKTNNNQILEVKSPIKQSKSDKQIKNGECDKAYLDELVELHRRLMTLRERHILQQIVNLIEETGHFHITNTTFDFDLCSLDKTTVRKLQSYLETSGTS
Assay: MLL-AF4/AF9 protein interaction blockers – biochemical, AlphaScreen, biotin-AF4 peptide, FLAG-AF9, single point, primary screen (AID 651704);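 also: 0% = plate neutral control median and 100% = total signal loss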
Details: biotin-AF4 peptide binding to FLAG-AF9, at 10 µM, active compounds read high

Q: How did the inhibition turn out when `COc1ccc(N2CCN(S(=O)(=O)c3ccc4c(c3)N(C(C)=O)CCO4)CC2)cc1` was run?
A: 1.85% (inactive)

Q: `CCN(CC)c1ccc(/C=N/Nc2nc(C)cc(C)n2)c(O)c1` was tested. Which inhibition did it give?
A: 79.7% (active)

Q: How did the inhibition turn out when `COc1ccc(NC(=S)NCC2CCN(c3ccc(OC)cc3)C2)cc1` (stereo not given) was run?
A: 28.9% (active)

Q: For `C[C@@H]1CN([C@@H](C)CO)C(=O)c2c(c3ccccc3n2C)-c2ccccc2CO[C@@H]1CN(C)Cc1ccc2c(c1)OCCN2C`, which inhibition is on record?
A: 30.8% (active)

Q: For `COc1ccccc1N(CC(=O)Nc1ccccc1C(=O)N1CCCC1)S(C)(=O)=O`, which inhibition is on record?
A: 50.9% (active)

Q: How did the inhibition turn out when `Cc1ccccc1C(=O)Nc1ccccc1NC(=O)c1ccccc1C` was run?
A: 0.679% (inactive)

Q: How did the inhibition turn out when `CO[C@@H]1CN(C)C(=O)c2ccc(NC(=O)C3CC3)cc2OC[C@H](C)N(C(=O)c2ccccc2)C[C@@H]1C` was run?
A: -0.663% (inactive)

Q: With `O=C(N[C@H]1CC[C@H](CCn2cc(C3(O)CCCC3)nn2)O[C@H]1CO)C1CC1` as the compound, how does the inhibition read?
A: -0.223% (inactive)

Q: Which inhibition does the source give for `Cc1cccc(S(=O)(=O)N2CCCCN3[C@@H](CO)[C@H](c4ccc(-c5cccnc5)cc4)[C@@H]3C2)c1` here?
A: -0.659% (inactive)

Q: `O=C(c1ccc(F)cc1)n1c(=S)nc2ccccn21` was tested. Which inhibition did it give?
A: 37.5% (active)

Q: `O=C(NCCCN1CCOCC1)c1cc(-c2ccc(Cl)cc2)on1` was tested. Which inhibition did it give?
A: -5.39% (inactive)

Q: How did the inhibition turn out when `COc1ccc2c3c(n(C)c2c1)[C@H](CO)N(Cc1cccnc1)CC31CCN(Cc2cccnc2)CC1` was run?
A: 13.7% (inactive)

Q: `O=C(C1CCCCC1)N1CC(=O)N2[C@H](CO)[C@@H](c3ccc(C#Cc4cccc(F)c4)cc3)[C@@H]2C1` was tested. Which inhibition did it give?
A: -3.43% (inactive)

Q: With `COc1cccc2c1C(=O)c1c(O)c3c(c(O)c1C2=O)CC(O)(C(C)=NNC(=O)c1ccc(Cl)c(Cl)c1)CC3OC1CC(N)C(O)C(C)O1` (stereo not given) as the compound, how does the inhibition read?
A: 33.8% (active)

Q: `C/C(=N\NS(=O)(=O)c1ccc(Cl)cc1)c1ccc(NC(=O)c2ccco2)cc1` was tested. Which inhibition did it give?
A: 26.4% (active)

Q: For `COCCNC(=O)C[C@@H]1C[C@@H]2c3cc(NS(=O)(=O)c4ccccc4)ccc3O[C@@H]2[C@H](CO)O1`, which inhibition is on record?
A: -1.39% (inactive)

Q: With `O=C(Cc1c[nH]c2ccccc12)N/N=C/c1cccc(F)c1` as the compound, how does the inhibition read?
A: 2.76% (inactive)

Q: How did the inhibition turn out when `O=C(NCCNc1ccccc1[N+](=O)[O-])c1ccccc1F` was run?
A: 0.524% (inactive)

Q: With `Cc1cccc(-c2ccc([C@@H]3[C@H]4CN(C(=O)c5ccccc5)CC(=O)N4[C@H]3CO)cc2)c1` as the compound, how does the inhibition read?
A: 2.35% (inactive)

Q: For `Nc1ccc(C(=O)Nc2ccccc2N)cc1`, which inhibition is on record?
A: -0.363% (inactive)

Q: For `Cc1ccc(Nc2cc(C)nc3c(C)ccc([N+](=O)[O-])c23)cc1`, which inhibition is on record?
A: 33.4% (active)

Q: Which inhibition does the source give for `COc1ccc2c3c([nH]c2c1)[C@H](CO)N(C(=O)c1ccncc1)CC31CCN(C(=O)c2ccncc2)CC1` here?
A: 3.61% (inactive)

Q: With `COc1ccccc1NC(=O)N(C)C[C@@H]1Oc2ncc(C#CCC(C)C)cc2C(=O)N([C@@H](C)CO)C[C@@H]1C` as the compound, how does the inhibition read?
A: -1.7% (inactive)

Q: For `COCC#Cc1ccc([C@@H]2[C@@H](CO)N3C(=O)CN(C(=O)C4CCOCC4)C[C@@H]23)cc1`, which inhibition is on record?
A: -0.906% (inactive)

Q: `COc1cc(/C=C/C(=O)OCC(=O)c2ccccc2)cc(OC)c1OC` was tested. Which inhibition did it give?
A: 4.16% (inactive)

Q: How did the inhibition turn out when `CO[C@@H]1CN(C)C(=O)c2ccc(NC(C)=O)cc2OC[C@@H](C)N(Cc2ccc(-c3ccccn3)cc2)C[C@H]1C` was run?
A: 2.32% (inactive)

Q: For `CO[C@@H]1CN(C)C(=O)c2cc(NC(C)=O)ccc2OC[C@H](C)N(Cc2ccccn2)C[C@H]1C`, which inhibition is on record?
A: -0.12% (inactive)

Q: With `O=C1Nc2cc(C(=O)N3CCC(N4CCCCC4)CC3)ccc2S/C1=C\c1ccccc1` as the compound, how does the inhibition read?
A: 32.5% (active)

Q: Which inhibition does the source give for `Cn1cnc(S(=O)(=O)N2C[C@H](O)COC[C@@H]3O[C@H](CC(=O)NC4CCCC4)CC[C@H]32)c1` here?
A: -0.241% (inactive)

Q: Which inhibition does the source give for `CN(C)C(=O)C[C@@H]1C[C@@H]2c3cc(NC(=O)C4CCOCC4)ccc3O[C@@H]2[C@@H](CO)O1` here?
A: -3.12% (inactive)

Q: For `Cc1noc(C)c1NC(=O)Nc1ccc2c(c1)CC(=O)N([C@H](C)CO)C[C@@H](C)[C@@H](CN(C)S(=O)(=O)c1ccc(Cl)cc1)O2`, which inhibition is on record?
A: -0.675% (inactive)

Q: `CC(C)CC#Cc1ccc([C@@H]2[C@@H](CO)N3C(=O)CN(C(=O)Nc4ccc(F)cc4)C[C@H]23)cc1` was tested. Which inhibition did it give?
A: 5.86% (inactive)

Q: With `COc1ccc2c3c(n(C)c2c1)[C@H](CO)N(C(=O)Nc1c(C)noc1C)CC31CN(CC2CC2)C1` as the compound, how does the inhibition read?
A: 1.61% (inactive)

Q: `Cc1cc(=O)n2nc(N3CCCC(C(=O)NCc4cccc(Cl)c4)C3)sc2n1` (stereo not given) was tested. Which inhibition did it give?
A: 2.52% (inactive)

Q: For `CN1CCN(C(=O)C[C@H]2C[C@@H]3c4cc(NC(=O)Nc5ccc(C(F)(F)F)cc5)ccc4O[C@@H]3[C@H](CO)O2)CC1`, which inhibition is on record?
A: 6.81% (inactive)

Q: How did the inhibition turn out when `Cc1ccc(S(=O)(=O)N2C[C@H](O)COC[C@@H]3O[C@@H](CC(=O)NCC4CCCCC4)CC[C@H]32)cc1` was run?
A: 27% (active)

Q: With `Cc1ccc(N2CC(C(=O)NCCS(=O)(=O)N3CCN(c4ccccc4)CC3)CC2=O)cc1` (stereo not given) as the compound, how does the inhibition read?
A: 0.43% (inactive)

Q: How did the inhibition turn out when `CCC(=O)N1CC2(C1)[C@@H](c1ccc(-c3ccc(C#N)cc3)cc1)[C@H](CO)N2C(C)=O` was run?
A: -2.76% (inactive)

Q: For `COc1ccc(NC(=O)Nc2ccc3c(c2)[C@H]2C[C@H](CC(=O)NC4CCCC4)O[C@@H](CO)[C@H]2O3)cc1`, which inhibition is on record?
A: 0.232% (inactive)

Q: Which inhibition does the source give for `Cc1ccccc1C(=O)N1CCN(c2ccc(NC(=O)c3cccs3)cc2)CC1` here?
A: 0.817% (inactive)

Q: Which inhibition does the source give for `O=C(C[C@@H]1C=C[C@H](NC(=O)Nc2ccccc2F)[C@@H](CO)O1)NCc1ccccc1` here?
A: -2.34% (inactive)

Q: With `C[C@@H]1CN([C@H](C)CO)C(=O)Cc2cc(N(C)C)ccc2O[C@@H]1CN(C)Cc1ccccc1` as the compound, how does the inhibition read?
A: 3.48% (inactive)

Q: With `O=C(C[C@H]1CC[C@H]2[C@@H](COC[C@H](O)CN2C(=O)c2ccncc2)O1)NCc1cc(F)cc(F)c1` as the compound, how does the inhibition read?
A: -16% (inactive)

Q: `Cc1cc2oc3ccc(NCCC4CCCN4C)cc3c(=O)c2cc1C` (stereo not given) was tested. Which inhibition did it give?
A: 27.8% (active)

Q: With `COc1ccccc1C#Cc1ccc([C@@H]2[C@H](CO)N3CCCCN(C(=O)C4CCCC4)C[C@@H]23)cc1` as the compound, how does the inhibition read?
A: 6.51% (inactive)

Q: With `C[C@H](CO)N1C[C@H](C)[C@@H](CN(C)Cc2ccc3c(c2)OCO3)OCCCC[C@H](C)Oc2ccc(NC(=O)Nc3ccc(C(F)(F)F)cc3)cc2C1=O` as the compound, how does the inhibition read?
A: 4.81% (inactive)

Q: For `CN1CCC(CN)(N2CCN(c3ccccc3)CC2)CC1`, which inhibition is on record?
A: 33.8% (active)

Q: Which inhibition does the source give for `CCCC(C)NC(=O)C1CCN(C(=O)C2CC(=O)N(c3ccc(C)cc3)C2)CC1` (stereo not given) here?
A: -6.07% (inactive)

Q: Which inhibition does the source give for `O=C(c1ccc(F)cc1)N1CCC(n2nnc3ccccc32)CC1` here?
A: -0.54% (inactive)

Q: Which inhibition does the source give for `CC(C)C[C@@H](CO)N1CCN(Cc2ccc(O)cc2)CCC1=O` here?
A: -1.96% (inactive)

Q: For `CO[C@H]1CN(C)C(=O)c2ccc(NC(=O)C3CC3)cc2OC[C@@H](C)N(Cc2ccc(F)cc2)C[C@@H]1C`, which inhibition is on record?
A: 2.37% (inactive)

Q: With `CO[C@@H]1CN(C)C(=O)c2ccc(NC(=O)c3ccccc3F)cc2OC[C@@H](C)N(CC2CCOCC2)C[C@H]1C` as the compound, how does the inhibition read?
A: 1.64% (inactive)

Q: `O=C(NCCCN1CCOCC1)c1ccc([N+](=O)[O-])cc1[N+](=O)[O-]` was tested. Which inhibition did it give?
A: -2.14% (inactive)

Q: How did the inhibition turn out when `N#Cc1cccc(-c2ccc(C3[C@@H]4CN(C(=O)C5CCC5)C[C@H]3N4)cc2)c1` (stereo not given in full) was run?
A: -2.89% (inactive) and 1.48% (inactive)

Q: For `CC1CCN(C(=O)c2ccc3c(c2)NC(=O)CN3)CC1`, which inhibition is on record?
A: 4.92% (inactive)

Q: Which inhibition does the source give for `CC(C)=CCCC1(C)C=Cc2c(ccc3c2[nH]c2cc(O)c(C)cc23)O1` (stereo not given) here?
A: 26.9% (active)

Q: How did the inhibition turn out when `COc1cc(CN2CC3(CN(S(=O)(=O)c4cn(C)cn4)C3)c3c(n(C)c4cc(OC)ccc34)[C@H]2CO)cc(OC)c1` was run?
A: 12.6% (inactive)

Q: How did the inhibition turn out when `COc1ccc2c3c(n(C)c2c1)[C@H](CO)N(C(C)=O)CC31CN(C(=O)c2cnccn2)C1` was run?
A: -3.28% (inactive)

Q: For `N#C[C@@H]1[C@@H](c2ccccc2C2=CCCC2)[C@H](CO)N1C(=O)NC1CCCC1`, which inhibition is on record?
A: 2.11% (inactive)

Q: How did the inhibition turn out when `CCC(=O)N1C[C@@H](C)[C@H](OC)CN(C)C(=O)c2cc(NC(=O)NC3CCCC3)ccc2OC[C@H]1C` was run?
A: -2.77% (inactive)

Q: Which inhibition does the source give for `O=C(O)C[C@@H]1CC[C@H](NC(=O)CCN2CCCCC2)[C@H](CO)O1` here?
A: -0.492% (inactive)

Q: How did the inhibition turn out when `CC(C)C#Cc1ccc([C@H]2[C@@H](CO)N3C(=O)CN(C(=O)Cc4ccccc4)C[C@H]23)cc1` was run?
A: -0.595% (inactive)

Q: Which inhibition does the source give for `CCN(CC(=O)Nc1ccc(NC(C)=O)cc1)C(=O)C1CC(=O)N(Cc2ccc(C)cc2)C1` (stereo not given) here?
A: 9.28% (inactive)

Q: For `COc1ccc(N2CCC(CNC(=S)Nc3c(C)cccc3C)C2)cc1` (stereo not given), which inhibition is on record?
A: 18.6% (inactive)

Q: Which inhibition does the source give for `O=C(Nc1c[nH]c(=O)[nH]c1=O)OCc1ccccc1` here?
A: 2.62% (inactive)

Q: `COc1ccc2c3c(n(C)c2c1)[C@H](CO)N(C(=O)Nc1cccc(F)c1)CC31CN(Cc2nccs2)C1` was tested. Which inhibition did it give?
A: 7.77% (inactive)

Q: With `O=C(NCCCN1CCN(c2ccc(F)cc2)CC1)Nc1ccc([N+](=O)[O-])cc1` as the compound, how does the inhibition read?
A: 25.7% (active)

Q: With `COc1ccccc1S(=O)(=O)N(C)C[C@@H]1Oc2cc(C#CCC3CCCC3)ccc2S(=O)(=O)N([C@H](C)CO)C[C@H]1C` as the compound, how does the inhibition read?
A: 2.17% (inactive)

Q: With `COc1ccc(S(=O)(=O)Nc2ccc3c(c2)CC(=O)N([C@@H](C)CO)C[C@@H](C)[C@@H](CN(C)Cc2ccc(C(=O)Nc4ccccc4N)cc2)O3)cc1` as the compound, how does the inhibition read?
A: -0.302% (inactive)

Q: How did the inhibition turn out when `Oc1c(CN2CCN(c3ccc(F)cc3)CC2)cc(Cl)c2cccnc12` was run?
A: 41.3% (active)
